# Measurements as given in PubChem BioAssay (NCATS).
# Values joined by “and” are separate entries in the source; they are usually repeats but may differ in a detail not shown here. Equal entries are not always repeated. Inconclusive results are not listed. Where a call stands in place of a potency, no number is given. Active and inactive are the calls of the source. Unless noted, calls come from the whole dose curve; as a rule, active = well fitted curve in the direction sought with a large enough effect; inconclusive = small, poorly fitted or top-dose-only effect, or another doubt; inactive = no such curve, though single readings can be large; an effect the other way counts as inactive or inconclusive.
# How the values were obtained:
# [1] = molecular target: Guanine nucleotide-binding protein G(i) subunit alpha-1 (Homo sapiens) (UniProt P63096); test: qHTS Assay for Inhibitors of RGS12 GoLoco Motif Activity (Green Fluorophore) (AID 879); settings: Galphai1/FITC-RGS12 GoLoco peptide, fluorescence polarization; series mostly up to 57.1 µM;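 note: negative values mean loss of peptide binding seen as reduced polarization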
# Summary of the method: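 A drop in FITC polarization marked displacement of the FITC-tagged RGS12 GoLoco peptide (10 nM) from Gαi1 (50 nM). Compounds were incubated 10 min at room temperature in Tris pH 7.5 buffer containing 150 mM NaCl, 0.1 mM GDP and 0.05% NP40; unlabeled peptide titration served as control.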
# [2] = Cellular Toxicity (caspase-3) HepG2 (AID 654); settings: HepG2 caspase-3 activation, luminescence, 0% = DMSO only, 100% = tamoxifen; series mostly up to 92.2 µM;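 note: cells exposed to compound for 16 hours before reading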
# Summary of the method: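 Caspase 3/7 activation in HepG2 is measured as rising luminescence after a 16 hr treatment at 37 °C. Values are scaled between DMSO basal and 100 uM tamoxifen, and AC50 is fitted with the Hill equation.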
# [3] = Cellular Toxicity (caspase-3) Jurkat (AID 655); settings: Jurkat caspase-3 activation, luminescence; series mostly up to 92.2 µM;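 note: cells exposed to compound for 16 h at 37 °C before reading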
# Summary of the method: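 Caspase 3/7 activation is scored as increased luminescence in Jurkat cells cultured with compound for 16 hours in complete medium. AC50 values come from Hill fits of qHTS concentration-response data normalized to DMSO and 100 uM tamoxifen controls.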
# [4] = Cellular Toxicity (caspase-3) HUV-EC-C (AID 656); settings: HUV-EC-C cells, caspase-3 activation (apoptosis), vehicle = 0, 100 µM tamoxifen = 100%; series mostly up to 92.2 µM
# Summary of the method: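 Read-out: luminescence proportional to caspase 3/7 activity, measured 20 min after adding Caspase-Glo 3/7 reagent. Cells (HUV-EC-C) had received compound for 16 hr at 37°C. Increases relative to DMSO and 100 uM tamoxifen gave concentration-response AC50 values.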
# [5] = Cellular Toxicity (caspase-3) SHSY5Y (AID 657); settings: SH-SY5Y caspase-3 activation, DMSO zero, 10 µM staurosporine = 100%; series mostly up to 91.7 µM
# Summary of the method: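 Cells plated and incubated 5 h at 37 °C, dosed over a concentration range, incubated 16 h, then given Caspase-Glo 3/7 reagent for 1 h at room temperature before luminescence reading. Staurosporine (10 uM) defined full stimulation.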
# [6] = Cellular Toxicity (caspase-3) BJ (AID 658); settings: BJ fibroblasts, luminescence, normalized: DMSO 0%, staurosporine 100%; series mostly up to 91.7 µM
# Summary of the method: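 Plated BJ cells (1000/well) rested 5 hr, received compound for 16 hr at 37 °C, then Caspase-Glo 3/7 reagent for 1 hr at room temperature before luminescence reading.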
# [7] = Cellular Toxicity (caspase-3) MRC-5 (AID 659); settings: MRC-5 cells, luminescence, normalized: DMSO 0%, 10 µM staurosporine 100%; series mostly up to 91.7 µM
# Summary of the method: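 Apoptosis readout in MRC-5 cells: luciferase light generated after caspase 3/7 cleaves a peptide-aminoluciferin substrate, measured post 16 hr compound incubation at 37 °C.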
# [8] = Cellular Toxicity (caspase-3) Mesangial (AID 660); settings: mesangial cells, normalized: DMSO 0%, 100 µM tamoxifen 100%; series mostly up to 91.7 µM;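 note: cells exposed to compound for 16 h before the caspase read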
# Summary of the method: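 Seed cells derived from normal human renal glomeruli, incubate 5 h, add compounds across concentrations and incubate 16 h at 37 °C. Caspase 3/7 activation is then quantified by luciferase light, with AC50 derived by Hill modeling.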
# [9] = Cellular Toxicity (caspase-3) SK-N-SH (AID 661); settings: SK-N-SH caspase-3 activation, qHTS, DMSO as zero, staurosporine as full; series mostly up to 91.7 µM
# Summary of the method: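 Cells were seeded and incubated 5 hr at 37 °C, dosed with compound over a concentration range for 16 hr, then given Caspase-Glo 3/7 reagent for 1 hr at room temperature before luminescence reading.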
# [10] = Cellular Toxicity (caspase-3) Hek293 (AID 664); settings: HEK293 caspase-3 activation, DMSO = 0%, 100 µM tamoxifen = 100%; at 92.2 µM (top of the series);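 note: cells exposed to compound for 16 h at 37 °C before readout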
# Summary of the method: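 qHTS, HEK293 (human embryonic kidney), 16 h cpd exposure in complete medium. Caspase-3/7 activation = luminescence increase; normalized to DMSO/100 uM tamoxifen; Hill-fit AC50.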
# [11] = Cellular Toxicity (caspase-3) N2a (AID 665); settings: N2a cells, luminescence, normalized: DMSO 0%, 10 µM staurosporine 100%; series mostly up to 92.2 µM;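 note: compound exposure lasted 16 h at 37 °C before readout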
# Summary of the method: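 Caspase-3/7 activation, measured as increased luminescence from aminoluciferin release, is quantified in mouse N2a cells exposed to compounds for 16 h. Values are normalized to DMSO and 10 uM staurosporine, with AC50 derived by Hill modelling.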
# [12] = Cellular Toxicity (caspase-3) Renal Proximal Tubule (AID 667); settings: renal proximal tubule cells, primary cells freshly taken from rat, solvent-only wells 0%, staurosporine 100%; series mostly up to 91.7 µM;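 note: cells exposed to compound for 16 hours at 37 °C before detection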
# Summary of the method: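 In qHTS format, rat primary proximal tubule cells seeded at 1000 per well are exposed to compounds for 16 hours at 37 °C. An increase in Caspase-Glo 3/7 luminescence indicates caspase activation.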
# [13] = Confirmation and Secondary Assay for Modulators of Hemoglobin Beta Chain Splicing at IVS2 654 locus (AID 910); settings: HeLa EGFP-654 splicing reporter, GFP fluorescence, 48 h; series mostly up to 46.1 µM;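 note: per-well total GFP intensity by laser scanning cytometry after 2-day treatment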
# Summary of the method: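 HeLa cells stably carrying EGFP interrupted by mutant beta-globin IVS2-654 intron (CMV-driven) were treated with compound for 2 days at 37C; corrected splicing was scored as total peak GFP intensity per well (488 nm excitation, 500-520 nm emission).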
# [14] = molecular target: Cytochrome P450 2C9 (Homo sapiens) (UniProt P11712); test: qHTS Assay for Inhibitors and Substrates of Cytochrome P450 2C9 (AID 883); settings: recombinant CYP2C9, luciferin-H luminescence, 60 min; series mostly up to 57.1 µM; note: potency is the fitted concentration of half-maximal effect; nearly all actives have a fitted effect of over 60% in size
# Summary of the method: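 A luminogenic readout tracked human CYP2C9 (10nM) converting deoxyluciferin (100uM, at KM) in 25mM KPO4 during 60 min at 37C with regenerated NADPH. Values normalized to 57uM sulphaphenazole as complete inhibition.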
# [15] = molecular target: Cytochrome P450 2D6 (Homo sapiens) (UniProt P10635); test: qHTS Assay for Inhibitors and Substrates of Cytochrome P450 2D6 (AID 891); settings: recombinant CYP2D6, luciferin-ME EGE luminescence; series mostly up to 57.1 µM; note: nearly all actives have a fitted effect of over 60% in size; note: potency is the fitted concentration of half-maximal effect
# Summary of the method: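 Luminescent read-out of luciferin formed by 5 nM human CYP2D6 demethylating 30 uM Luciferin-ME EGE (Km level) over 60 min at room temperature after NADPH regeneration addition. Data normalized to full inhibition by 1.43 uM quinidine.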
# [16] = molecular target: Cytochrome P450 2C19 (Homo sapiens) (UniProt P33261); test: qHTS Assay for Inhibitors and Substrates of Cytochrome P450 2C19 (AID 899); settings: recombinant CYP2C19, luciferin-H EGE luminescence; series mostly up to 57.1 µM; note: nearly all actives have a fitted effect of over 60% in size; note: potency is the fitted concentration of half-maximal effect
# Summary of the method: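 NADPH-dependent conversion of Luciferin-H EGE (10uM, at KM) by 5nM enzyme in 50mM KPO4, 60 min at 37C following 10 min compound preincubation. Stopped with luciferin detection buffer; luminescence read after 20 min.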
# [17] = molecular target: Cytochrome P450 3A4 (Homo sapiens) (UniProt P08684); test: qHTS Assay for Inhibitors and Substrates of Cytochrome P450 3A4 (AID 884); settings: recombinant CYP3A4, Luciferin-PPXE luminescence; series mostly up to 57.1 µM; note: nearly all actives have a fitted effect of over 50% in size; note: potency is the fitted concentration of half-maximal effect
# Summary of the method: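 Luminescent readout of luciferin produced by CYP3A4 (20 nM) dealkylation of Luciferin-PPXE, 25 uM (its KM). NADPH-driven reaction ran 60 min at RT after 10 min compound preincubation; data scaled to 57 uM ketoconazole as 100% inhibition.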
# [18] = qHTS Assay for Identification of Small Molecule Antagonists for NFkB Signaling Pathway (AID 895; active = well fitted inhibition curve with a large enough effect in the signal ratio, with a control signal flat, not every such curve was filed as active; the % refers to the signal ratio; note: potency is the fitted concentration of half-maximal effect); settings: NFkB beta-lactamase reporter cells, FRET ratio 460/530, stimulated with 10 pM TNF alpha; series mostly up to 38.3 µM
# Summary of the method: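 NFkB-bla ME-180 cervical carcinoma cells with beta-lactamase reporter under NFkB response element; compounds added, then TNF alpha at 10 pM final (EC50), 5 h at 37 C. LiveBLAzer substrate 2 h, room temperature; emission 460/530 nm at 405 nm excitation.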
# [19] = molecular target: Cytochrome P450 3A4 (Homo sapiens) (UniProt P08684); test: qHTS Assay for Activators of Cytochrome P450 3A4 (AID 885); settings: recombinant CYP3A4, Luciferin-PPXE luminescence, 60 min; series mostly up to 57.1 µM; note: nearly all actives have a fitted effect of over 65% in size
# Summary of the method: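 Activators are scored by enhanced luminescence from CYP3A4 conversion of luciferin-PPXE (25uM, equal to KM) to luciferin, after 60 min at RT with an NADPH-regenerating system.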
# Sequence of Guanine nucleotide-binding protein G(i) subunit alpha-1 (Homo sapiens) (P63096 whole entry, looked up): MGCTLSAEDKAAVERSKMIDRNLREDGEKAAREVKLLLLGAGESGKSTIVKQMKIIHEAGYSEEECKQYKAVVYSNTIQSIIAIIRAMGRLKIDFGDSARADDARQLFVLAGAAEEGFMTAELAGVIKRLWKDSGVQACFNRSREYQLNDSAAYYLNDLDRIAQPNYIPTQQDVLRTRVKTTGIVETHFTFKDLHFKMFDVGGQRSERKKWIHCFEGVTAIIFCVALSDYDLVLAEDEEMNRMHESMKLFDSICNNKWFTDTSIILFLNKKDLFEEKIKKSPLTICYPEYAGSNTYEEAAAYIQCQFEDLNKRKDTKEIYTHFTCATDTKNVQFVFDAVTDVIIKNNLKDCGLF
# Sequence of Cytochrome P450 2D6 (Homo sapiens) (P10635 whole entry, looked up): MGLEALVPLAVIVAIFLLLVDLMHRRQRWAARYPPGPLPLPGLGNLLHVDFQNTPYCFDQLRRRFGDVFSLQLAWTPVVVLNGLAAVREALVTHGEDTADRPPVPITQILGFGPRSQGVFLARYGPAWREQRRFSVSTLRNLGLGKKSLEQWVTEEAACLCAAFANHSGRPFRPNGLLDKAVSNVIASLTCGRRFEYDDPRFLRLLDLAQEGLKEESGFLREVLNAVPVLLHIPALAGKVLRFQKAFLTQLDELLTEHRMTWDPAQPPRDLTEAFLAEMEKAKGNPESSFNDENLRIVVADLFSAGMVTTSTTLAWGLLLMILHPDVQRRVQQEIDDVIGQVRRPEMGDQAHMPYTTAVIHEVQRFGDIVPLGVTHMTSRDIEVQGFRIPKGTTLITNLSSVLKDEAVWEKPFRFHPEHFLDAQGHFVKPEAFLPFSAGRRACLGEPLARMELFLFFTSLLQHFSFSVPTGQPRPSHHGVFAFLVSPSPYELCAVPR
# Sequence of Cytochrome P450 2C9 (Homo sapiens) (P11712 whole entry, looked up): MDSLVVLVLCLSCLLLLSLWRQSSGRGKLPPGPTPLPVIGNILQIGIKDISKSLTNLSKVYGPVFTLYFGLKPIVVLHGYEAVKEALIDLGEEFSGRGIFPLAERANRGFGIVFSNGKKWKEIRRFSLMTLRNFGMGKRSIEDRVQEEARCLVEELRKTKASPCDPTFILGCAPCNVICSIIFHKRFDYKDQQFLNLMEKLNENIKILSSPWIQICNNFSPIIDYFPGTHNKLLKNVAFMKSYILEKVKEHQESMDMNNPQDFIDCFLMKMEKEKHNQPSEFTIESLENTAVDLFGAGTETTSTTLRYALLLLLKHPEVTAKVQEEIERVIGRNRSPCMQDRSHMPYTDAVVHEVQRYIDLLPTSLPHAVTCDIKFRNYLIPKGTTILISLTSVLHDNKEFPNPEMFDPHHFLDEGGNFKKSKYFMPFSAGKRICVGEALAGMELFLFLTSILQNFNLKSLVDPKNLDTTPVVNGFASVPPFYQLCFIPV
# Sequence of Cytochrome P450 2C19 (Homo sapiens) (P33261 whole entry, looked up): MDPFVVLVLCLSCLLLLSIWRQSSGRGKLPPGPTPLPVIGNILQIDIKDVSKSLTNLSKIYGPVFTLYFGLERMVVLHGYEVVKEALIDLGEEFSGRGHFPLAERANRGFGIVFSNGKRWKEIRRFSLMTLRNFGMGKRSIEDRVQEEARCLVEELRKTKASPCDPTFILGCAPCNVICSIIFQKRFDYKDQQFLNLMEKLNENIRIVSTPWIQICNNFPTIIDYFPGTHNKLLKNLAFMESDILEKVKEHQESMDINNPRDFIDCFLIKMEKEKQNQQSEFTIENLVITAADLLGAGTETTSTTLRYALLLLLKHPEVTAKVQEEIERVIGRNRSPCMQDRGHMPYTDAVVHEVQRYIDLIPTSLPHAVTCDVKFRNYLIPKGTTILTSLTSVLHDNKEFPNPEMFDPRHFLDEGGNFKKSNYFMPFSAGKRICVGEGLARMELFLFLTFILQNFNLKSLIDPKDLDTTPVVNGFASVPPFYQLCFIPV
# Sequence of Cytochrome P450 3A4 (Homo sapiens) (P08684 whole entry, looked up): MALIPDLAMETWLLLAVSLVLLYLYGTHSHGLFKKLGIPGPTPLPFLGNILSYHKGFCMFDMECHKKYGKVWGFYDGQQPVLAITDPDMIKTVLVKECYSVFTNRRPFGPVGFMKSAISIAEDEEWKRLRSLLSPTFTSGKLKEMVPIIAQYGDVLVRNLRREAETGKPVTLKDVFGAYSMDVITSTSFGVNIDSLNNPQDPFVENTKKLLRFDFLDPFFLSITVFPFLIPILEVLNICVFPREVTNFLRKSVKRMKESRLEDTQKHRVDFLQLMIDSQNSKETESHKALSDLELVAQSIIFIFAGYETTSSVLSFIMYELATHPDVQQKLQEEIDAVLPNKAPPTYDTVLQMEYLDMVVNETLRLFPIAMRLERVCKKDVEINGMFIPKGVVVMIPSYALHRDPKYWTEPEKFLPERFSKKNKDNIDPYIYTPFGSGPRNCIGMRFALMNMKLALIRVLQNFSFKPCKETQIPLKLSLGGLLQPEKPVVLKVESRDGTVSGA
structure (smiles),measurement,setting,value
Nc1nc(OCc2ccccc2)c2[nH]cnc2n1,outcome,[1],inactive
Nc1ccc(S(N)(=O)=O)cc1,outcome,[2],inactive
same,Potency,[3],inactive
same,outcome,[4],inactive
same,outcome,[5],inactive
same,outcome,[6],inactive
same,outcome,[7],inactive
same,outcome,[8],inactive
same,outcome,[9],inactive
same,caspase-3 activation,[10],-1.76% (inactive)
same,outcome,[11],inactive
same,outcome,[12],inactive
same,Potency,[13],inactive
Oc1ccc(-c2nc(-c3ccc(F)cc3)c(-c3ccncc3)[nH]2)cc1,outcome,[1],inactive
same,Potency,[14],7.94 µM (active)
same,Potency,[15],12.6 µM (active) and 5.01 µM (active)
same,Potency,[16],0.794 µM (active)
NCCCCNCCCN,outcome,[1],inactive
same,Potency,[17],inactive
same,Potency,[18],inactive
same,Potency,[13],inactive
CC(C)c1ccc2c(c1)c(SC(C)(C)C)c(CC(C)(C)C(=O)O)n2Cc1ccc(Cl)cc1,outcome,[1],inactive
same,outcome,[19],inactive
O=Nc1c(-c2c(O)[nH]c3cc(Br)ccc23)[nH]c2ccccc12,outcome,[1],inactive
same,outcome,[19],inactive
O=C(CCc1ccc(O)cc1)c1c(O)cc(O)cc1O,outcome,[1],inactive
same,Potency,[14],2.51 µM (active)
same,Potency,[17],2 µM (active) and 15.8 µM (active)
same,outcome,[19],inactive
same,Potency,[16],3.98 µM (active)
same,Potency,[13],inactive
CNC[C@H](O)c1ccc(O)c(O)c1,outcome,[1],inactive
O=c1c(O)c(-c2ccc(O)cc2O)oc2cc(O)cc(O)c12,outcome,[1],inactive
same,Potency,[14],10 µM (active)
same,Potency,[15],inactive
same,Potency,[16],inactive
same,Potency,[13],inactive
C[C@H](Cc1ccc(O)c(O)c1)[C@@H](C)Cc1ccc(O)c(O)c1,outcome,[1],inactive
same,Potency,[14],1.58 µM (active)
same,Potency,[17],inactive
same,Potency,[15],25.1 µM (active)
same,Potency,[18],7.94 µM (active)
same,Potency,[16],6.31 µM (active)
COc1ccccc1N1CCN(CCN(C(=O)C2CCCCC2)c2ccccn2)CC1,outcome,[1],inactive
same,Potency,[17],3.98 µM (active)
same,outcome,[19],inactive
same,Potency,[18],inactive
